Source: PubChem BioAssay (National Center for Advancing Translational Sciences (NCATS))
BRCA1 expr up: BRCA1 expression activation | 1.1% of 380,000 active | AID 624202 | Potency, µM (top dose mostly 46.1 µM), usual class: activators | MCF7-BRCA1-FFLuc reporter, luminescence, 48 h; response scale: scaled: vehicle 0%, 10 µM genistein 100%; further: nearly all actives have a fitted effect of over 80% in size
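Luminescence from a BRCA1-driven firefly luciferase in MCF7 cells was read after 48 h compound exposure at 37 C. Data normalized against DMSO and a 10microM genistein activation control, then curve-fitted across the titration.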
TSG101-PTAP inh: blocks PTAP/TSG101 interaction to inhibit HIV-1 budding | Q99816 | Fluorescence polarization, FITC-PTAP peptide / Tsg101 binding | Potency, µM (doses to about 115 µM), actives largely listed as inhibitors | 340,000 tested, under 10 active; active means well fitted inhibition curve with a large enough effect in the main read-out, with a control signal flat, not every such curve was filed as active; inconclusive means small, poorly fitted or top-dose-only effect, or effect the other way, or a change in a side signal; inactive means no such curve, though single readings can be large or run the other way
Target sequence (Q99816 whole entry, looked up): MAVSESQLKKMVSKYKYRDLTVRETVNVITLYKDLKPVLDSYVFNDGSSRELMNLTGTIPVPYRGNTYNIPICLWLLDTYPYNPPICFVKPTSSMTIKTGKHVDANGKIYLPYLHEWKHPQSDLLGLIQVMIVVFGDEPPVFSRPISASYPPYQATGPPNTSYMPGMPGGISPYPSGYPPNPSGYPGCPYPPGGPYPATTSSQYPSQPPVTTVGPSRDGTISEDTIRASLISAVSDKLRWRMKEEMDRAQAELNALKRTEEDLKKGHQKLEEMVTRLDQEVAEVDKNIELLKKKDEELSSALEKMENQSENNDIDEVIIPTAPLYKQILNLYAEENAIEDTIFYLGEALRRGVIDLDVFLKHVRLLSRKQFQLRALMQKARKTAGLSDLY
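Fluorescence polarization binding of Tsg101 binding domain (10 uM final) to FITC-labeled PTAP peptide (50 nM final) in HEPES pH 7.5 buffer with NaCl, Tween 20, EDTA, TCEP. Compounds added before peptide; binding 20 min at RT.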
S-ASM inh: blocks human secretory acid sphingomyelinase. P17405. placental ASM, HMU-PC fluorogenic substrate, 60 min. Potency, µM (doses to about 57.5 µM), actives largely listed as inhibitors. 0.006% of 340,000 active. AID 504937
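HMU-PC0 cleavage (9 uM final) by human placental ASM, 60 min at 37 °C following 10 min compound exposure at RT; stopped at pH 10, fluorescence Ex 386/Em 447 nm.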
Apoferritin bind: binds horse apoferritin like a general anesthetic; P02791; apoferritin/1-aminoanthracene competitive binding, fluorescence; Potency, µM (top dose mostly 77.5 µM), most hits filed as inhibitors; 0.074% of 350,000 active; further: nearly all actives have a fitted effect of over 20% in size
Target sequence (P02791 2-175 limits assumed): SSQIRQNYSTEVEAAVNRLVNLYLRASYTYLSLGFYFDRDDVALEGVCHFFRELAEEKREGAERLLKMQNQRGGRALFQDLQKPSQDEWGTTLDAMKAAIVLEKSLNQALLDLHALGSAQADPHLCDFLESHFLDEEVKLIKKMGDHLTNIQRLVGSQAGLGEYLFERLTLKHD
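Read-out: endpoint 1-AMA fluorescence, excitation 380 nm and emission 535 nm, after compounds sit 10 min at room temperature with 10 uM horse-spleen apoferritin in 50% saturated 1-AMA/PBS. Values come from four-parameter Hill fits.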
TSHR antagonist: blocks TSH signaling through the human TSH receptor | P16473 | TSHR-expressing cells, TSH-stimulated cAMP HTRF, 2 h; hits give low values | activity change, negative = inhibition, % at 11.5 µM | 0.2% of 330,000 active | AID 504810;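 active means activity change below a set negative limit, meaning inhibition stronger than a set level, cut at about -70% in these data; inconclusive means activity change between two set negative limits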
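TSHR-expressing cells, 200/well, pre-treated with compound, then stimulated with EC80 TSH (4nM final) for 2 hours at 37 deg C. cAMP measured by competitive HTRF: anti-cAMP cryptate antibody in lysis buffer plus cAMP-d2, read after 30 minutes at room temperature.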
Large screens that a line does not name were inactive. Hits are enriched below; roughly 1.2% of the tested compounds scored in any of these assays. Unless noted, the call rests on the fitted dose curve; in most records, active means well fitted curve in the direction sought with a large enough effect; inconclusive means small, poorly fitted or top-dose-only effect, or another doubt; inactive means no such curve, though single readings can be large; an effect the other way counts as inactive or inconclusive.

C(=NOCc1ccccc1)c1ccccn1	BRCA1 expr up 10µM (no result: TSG101-PTAP inh, S-ASM inh, Apoferritin bind, TSHR antagonist)
CN1C2CC(OC(=O)[C@H](CO)c3ccccc3)CC1C1OC12 (stereo not given in full)	none (no result: BRCA1 expr up, TSG101-PTAP inh, S-ASM inh, Apoferritin bind)
Cc1cccc(NCc2ccc([N+](=O)[O-])s2)c1	Apoferritin bind 16µM
c1ccc2c(c1)SCc1c-2[nH]c2ccccc12	none (no result: BRCA1 expr up, TSG101-PTAP inh, S-ASM inh, TSHR antagonist)
Nc1ncnc2c1[nH]c(=S)n2C1OC(CO)C(O)C1O (stereo not given)	none (no result: TSG101-PTAP inh, S-ASM inh, Apoferritin bind, TSHR antagonist)
CCOc1ccc(C(=S)N2CCCC2)cc1OC	none
CCCN1CNc2c(c(=O)[nH]c(=S)n2CCc2cc(Cl)ccc2Cl)C1	none (no result: TSG101-PTAP inh, S-ASM inh, Apoferritin bind, TSHR antagonist)
CCc1ccc(NC(=S)N2CCCC2)cc1	BRCA1 expr up inconclusive
CCCCCCCCCCCCC/C=C/C(O)C(COP(=O)(O)OCCN)NC(=O)CCCCCCCCCCCCCCCCC (stereo not given)	none (no result: BRCA1 expr up, TSG101-PTAP inh, S-ASM inh, TSHR antagonist)
O=C(Cc1ccc(F)cc1)NO	none (no result: TSG101-PTAP inh, S-ASM inh, Apoferritin bind, TSHR antagonist)
Cc1ccccc1-c1nnc(SCc2ccccc2)o1	BRCA1 expr up 10µM
COc1cccc(CCn2c(N)cc(=O)[nH]c2=S)c1OC	none (no result: TSG101-PTAP inh, S-ASM inh, Apoferritin bind, TSHR antagonist)
CN(C)/[N+]([O-])=N/Oc1cc(F)c([N+](=O)[O-])cc1[N+](=O)[O-]	none (no result: TSG101-PTAP inh, S-ASM inh, Apoferritin bind, TSHR antagonist)
Cc1cc(/C=C/c2ccnc3ccccc23)ccc1N	none (no result: TSG101-PTAP inh, S-ASM inh, Apoferritin bind, TSHR antagonist)
c1ccc(-c2cc3nc(NCc4cccs4)ccn3n2)cc1	none (no result: TSG101-PTAP inh, S-ASM inh, Apoferritin bind, TSHR antagonist)
C/C(=C\C(=O)c1ccccc1)Nc1ccc(O)cc1	BRCA1 expr up 5.01µM
COc1ccc(N2C(=O)c3ccccc3NC2(C)C)cc1	BRCA1 expr up 10µM
O=[N+]([O-])c1ccc(O/N=[N+](\[O-])N2CCN(c3ccccc3)CC2)c([N+](=O)[O-])c1	none (no result: TSG101-PTAP inh, S-ASM inh, Apoferritin bind, TSHR antagonist)
CCS(=O)(=O)c1ccc2oc(SCC(=O)NC3CCCC(C)C3C)nc2c1 (stereo not given)	Apoferritin bind 50µM
Cc1ccc(SCCN2CCC(C)CCC2=O)cc1 (stereo not given)	BRCA1 expr up 8.9µM
S=C(NCCCc1cnc[nH]1)NCCCN(CCc1ccc(Cl)cc1)c1ccc(Br)cn1	none (no result: TSG101-PTAP inh, S-ASM inh, Apoferritin bind, TSHR antagonist)
CCc1ccc(NC(=O)N2CCCCCC2)cc1	BRCA1 expr up 7.1µM, Apoferritin bind inconclusive
O=C(COc1ccccc1C(=O)OCC(=O)N1CCOCC1)Nc1ccc(Br)cc1	none (no result: TSG101-PTAP inh, S-ASM inh, Apoferritin bind, TSHR antagonist)
CCC1(C)Nc2ccccc2C(=O)N1O (stereo not given)	none
CC(=O)NC(Cc1ccc(I)cc1)C(=O)NCC(N)C(=O)c1ccccc1 (stereo not given)	none (no result: TSG101-PTAP inh, S-ASM inh, Apoferritin bind, TSHR antagonist)
CCCCc1ccc(N=N/C(C(=O)Nc2ccc(NC(C)=O)cc2OC)=C(/C)O)cc1	S-ASM inh 22µM, Apoferritin bind inconclusive
Cc1cccc(C(=O)OCC(=O)c2ccc3c(c2)OCCO3)c1O	BRCA1 expr up 6.31µM (no result: Apoferritin bind, TSHR antagonist)
C/C(=C\c1ccccc1)C(=O)Nc1nccs1	BRCA1 expr up 3.16µM
COc1ccc(OC)c(C2OCCC=CC2C)c1 (stereo not given)	none (no result: BRCA1 expr up, TSG101-PTAP inh, S-ASM inh, TSHR antagonist)
CCN(CC)CCCNC(=O)CCC(=O)Nc1ccc2nc(N3CCC(C)CC3)cc(C)c2c1	none
CC(C)(C)NC(=O)COC(=O)CNC(=O)C1CCCCC1	none (no result: TSG101-PTAP inh, S-ASM inh, Apoferritin bind, TSHR antagonist)
c1ccc(-c2csc(NC3CCCCC3)n2)cc1	BRCA1 expr up 2.8µM, Apoferritin bind inconclusive
CN1CCC/C1=C/C=C1\SC(=S)NC1=O	BRCA1 expr up 10µM, TSG101-PTAP inh inconclusive
CCN=C1NN=C(c2ccc(C)cc2)CS1	BRCA1 expr up 2.2µM, Apoferritin bind inconclusive
Cc1cc(C)cc(C(=O)Nc2nc3ccccc3[nH]2)c1	BRCA1 expr up 7.94µM
Cc1cc(C(=O)COC(=O)c2ccc3c(c2)OCO3)c(C)n1Cc1cccs1	BRCA1 expr up 5.01µM
O=C(CC1CCCC1)Nc1nc2ccccc2[nH]1	BRCA1 expr up 3.16µM
CC(O)(c1cccc(F)c1)c1nc(-c2cccc(C(=O)O)c2)cs1 (stereo not given)	none (no result: TSG101-PTAP inh, S-ASM inh, Apoferritin bind, TSHR antagonist)
Cc1ccc(C(=O)Nc2ccc(N3CCN(C)CC3)cc2)cc1	BRCA1 expr up 1.3µM
Cc1cc([N+](=O)[O-])ccc1NCc1ccccc1	Apoferritin bind 11µM
COc1cc(OC)c(C2CC(=O)N3CN(c4ccc(C)cc4)CSC3=C2C#N)cc1OC (stereo not given)	BRCA1 expr up 6.3µM, Apoferritin bind inconclusive
CC(C)C[C@H](NC(=O)[C@H](CC(C)C)NC(=O)[C@@H](Cc1c[nH]c2ccccc12)NC(=O)[C@H](Cc1ccccc1)NC(=O)[C@@H](Cc1c[nH]c2ccccc12)NC(=O)[C@H](CCC(N)=O)NC(=O)[C@H](CCC(N)=O)NC(=O)[C@@H]1CCCN1C(=O)[C@H](CCCCN)NC(=O)[C@@H]1CCCN1C(=O)[C@@H](CCCNC(=N)N)NC(=O)[C@@H]1CCCN1C(=O)CNC(=O)[C@H](CC(C)C)NC(=O)[C@H](CC(C)C)NC(=O)[C@H](Cc1ccc(O)cc1)NC(=O)CNC(=O)[C@H](C)NC(=O)[C@H](CO)NC(=O)[C@H](CC(N)=O)NC(=O)[C@H](CC(C)C)NC(=O)[C@@H](NC(=O)[C@H](Cc1c[nH]c2ccccc12)NC(=O)CN)[C@@H](C)O)C(N)=O	none (no result: BRCA1 expr up, TSG101-PTAP inh, S-ASM inh, TSHR antagonist)
Cc1ccc(SCCC(=O)N2CCC(C(N)=O)CC2)cc1	none
CCCCNC(=O)CCC(=O)Nc1ccc2nc(N3CCOCC3)cc(C)c2c1	BRCA1 expr up 3.98µM
COc1cc2nc(NC3CCN(Cc4ccccc4)CC3)nc(N3CCCN(C)CC3)c2cc1OC	none (no result: TSG101-PTAP inh, S-ASM inh, Apoferritin bind, TSHR antagonist)
C=CCn1c(COc2ccccc2)nc2ccccc21	Apoferritin bind 71µM
O=C(Nc1ccc(-c2nc3cccnc3s2)cc1)c1ccc(Cl)nc1	BRCA1 expr up 1.8µM
COc1cc(OC)cc(C(=O)Nc2ccc3nc4n(c(=O)c3c2)CCCCC4)c1	BRCA1 expr up 4.5µM
COc1ccc(OCC(=O)Nc2nc3ccccc3[nH]2)cc1	BRCA1 expr up 10µM
Cc1ccc2c(c1)C(=O)C1(O)CCN(c3ccccc3)C1=N2 (stereo not given)	none (no result: BRCA1 expr up, TSG101-PTAP inh, S-ASM inh, TSHR antagonist)
Cc1ccc(Cc2c(-c3ccc(C)cc3)nc3cc(C)ccn23)cc1	none (no result: TSG101-PTAP inh, S-ASM inh, Apoferritin bind, TSHR antagonist)
Cc1cc(C(=O)NCCC2=CCCCC2)no1	BRCA1 expr up 10µM, Apoferritin bind inconclusive
O=C1NCCN1C(=O)C12CC3CC(CC(C3)C1)C2	Apoferritin bind 14µM
